Several values for one entry are separate records, joined by “and”; a condition that tells them apart may be missing. Equal values may be shown once. Compounds without any hit were thinned out: in the full panel of roughly 79,000, 15% have a hit. Some structures have more than one record in an assay (separate samples or runs), and their calls can disagree. Activity calls are given as the source filed them. No stated cut-off is given here; in the data, active means growth inhibition above about 70%; inactive means the rest.

A short description of the first test: NCI Yeast Anticancer Drug Screen. Data for the sgs1 mgt1 strain (AID 161).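 Further: 0% = growth of cultures given vehicle only.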 The settings on record: S. cerevisiae sgs1 mgt1 strain, at 50.0 µM (retest, dose inferred, filed as 5.0), stronger effect = higher value. The gist of the method:
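Percent growth inhibition was derived by comparing compound-exposed mutant yeast with vehicle-exposed cultures. The strain carries alterations in DNA damage repair.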
For `O=[N+]([O-])c1cc[n+]([O-])cc1`, the growth inhibition was 40% (inactive) and 54% (inactive).

`CC1(C)CC(=O)C(/C=N/c2nc(-c3ccccc3)cs2)=C(O)C1`: the growth inhibition was 38% (inactive).

On to `Nc1nc(N)c2nc(CNc3ccc(C(=O)NC(CCC(=O)O)C(=O)O)cc3F)cnc2n1` (stereo unspecified), for which the growth inhibition was 56% (inactive).

As to `COC(=O)CC1(O)C(/C=C/c2ccccc2)C(C(=O)OC)C(=O)C(C(=O)OC)C1C(=O)OC` (stereo unspecified), the growth inhibition was 23% (inactive).

Consider `CC(C)(C)c1ccc(NS(=O)(=O)c2ccc(N)cc2)cc1`, for which the growth inhibition is -16% (inactive).

As for `CCN(CC)CCNc1ccc([N+](=O)[O-])c2nc3ccccc3c(N)c12`, the growth inhibition is 6% (inactive).

Take `CCCCN(CCCC)C(=O)/C=C/c1ccccc1`: the growth inhibition is 92% (active).

As for `O=c1[nH]c(-c2ccccc2)nc2c1sc1nc3ccccc3n12`, the growth inhibition is 62% (inactive).

For the compound `O=[N+]([O-])c1ccc2c(c1)/C(=N/N=C1c3ccccc3Cc3ccccc31)c1cc([N+](=O)[O-])cc([N+](=O)[O-])c1-2`, the growth inhibition was 98% (active).

For `CC(C)C(C)/C=C\C(C)C1CCC2C3=CC=C4CC(O)CCC4(C)C3CCC21C` (stereo unspecified), the growth inhibition was 48% (inactive).

For the compound `O=C1Nc2ccc(Br)cc2C1=Nc1ccc2c(c1)OCO2`, the growth inhibition is 8% (inactive).

On to `CCCCOCn1c(=O)[nH]c(=O)c2cc(Br)ccc21`, for which the growth inhibition was 91% (active).

As to `Cc1ccc(S/C(=C\C(=O)O)c2ccccc2)cc1`, the growth inhibition is 52% (inactive).

As for `O=[N+]([O-])/C=C/c1cc(Cl)c(/C=C/[N+](=O)[O-])cc1Cl`, the growth inhibition was 73% (active).

Regarding `Cc1cc(S(=O)(=O)Nc2nnc3cnc4ccccc4n23)c(S)cc1Cl`, the growth inhibition is 47% (inactive).

Consider `O=C(/C=C/c1cc(Cl)cc(Cl)c1O)c1cccc(O)c1`, for which the growth inhibition was 95% (active).

Turning to `NC1CCCCC1N.Nc1c(N=Nc2ccc(-c3ccc(N=Nc4cc(S(=O)(=O)[O-])c5ccccc5c4N)cc3)cc2)cc(S(=O)(=O)[O-])c2ccccc12.[OH3+].[OH3+].[Pt+4]`, the growth inhibition is 89% (active).

As to `COC(=O)CCC(NC(=S)N/N=C(\C)c1ccccn1)C(=O)OC` (stereo unspecified), the growth inhibition was 80% (active).

With `NC(=O)C(=O)NNc1ccccc1`, the growth inhibition was 78% (active).

With `COc1cc(C2SCC(=O)N2c2ccc(-c3ccc(-n4c(-c5ccccc5)nc5ccccc5c4=O)cc3)cc2)ccc1O` (stereo unspecified), the growth inhibition was 31% (inactive).

For `COc1ccc(/C=C/c2sc3ccccc3[n+]2CCCCI)cc1OC`, the growth inhibition is 29% (inactive).

Consider `Cc1c(C(C)C)cc(OCCO)cc1C(C)C`, for which the growth inhibition was 10% (inactive).

`Cc1cc(NCCCCCCCCNc2cc(C)nc3cc(N)ccc23)c2ccc(N)cc2n1`: the growth inhibition was 99% (active).

Turning to `C=C(Cl)COC(=O)Nc1cccc(Cl)c1`, the growth inhibition was 47% (inactive).

Regarding `CC(=O)OC1CC2C(C)(C)C(=O)C=C[C@]2(C)C2CCC3(C)C(=CCC3[C@H](CO)C[C@H](O)C(=O)C(C)(C)O)[C@]12C` (stereo partly specified), the growth inhibition is 93% (active).

Consider `COc1ccc(/C=C/C(=O)c2ccccc2)cc1OC`, for which the growth inhibition is 54% (inactive).

Regarding `COc1c(O)c(C=O)c(Br)c(C=O)c1O`, the growth inhibition was 96% (active).

For `O=[N+]([O-])c1cc(Cl)cnc1Br`, the growth inhibition is -19% (inactive).

Take `Cc1ccc2c(c1)C1(SC(C)C(=O)N1c1ccc(Cl)cc1)C(=O)N2` (stereo unspecified): the growth inhibition was 94% (active).

Consider `COc1cc(CSc2ccc(O)cc2)cc(O)c1O`, for which the growth inhibition is 30% (inactive).

Regarding `Cc1ccc2c3ccc4c(c3n(C)c2c1)C(=O)C=CC4=O`, the growth inhibition was 58% (inactive).

With `O=C(Nc1ccc(Cl)cc1)Nc1nnc2nc(C(C(=O)c3cccc([N+](=O)[O-])c3Cl)c3nc4nnc(NC(=O)Nc5ccc(Cl)cc5)n4[nH]c3=O)c(=O)[nH]n12`, the growth inhibition is 28% (inactive).

Turning to `O=C(O)C1CC(c2ccccc2)=NN1c1ccccc1` (stereo unspecified), the growth inhibition was 25% (inactive).

Take `CCCCc1ccc(-n2c(C)c(COC(=O)NC)c(COC(=O)NC)c2C)cc1`: the growth inhibition is 57% (inactive).

Regarding `CCC(=O)c1cc(C(=O)C(=S)SC)cc(C(=O)C(=S)SC)c1`, the growth inhibition was 96% (active).

In the case of `CCn1c(O)c(C=Nc2ccccc2)s/c1=N/Nc1nc(-c2ccccc2)cs1`, the growth inhibition is 27% (inactive).

Take `Cc1ccccc1N=C(NO)c1ccccc1`: the growth inhibition was 49% (inactive).

For the compound `Cc1nc2ccccc2nc1NNc1ccccc1`, the growth inhibition is 32% (inactive).

Still in this test, the particulars now being: S. cerevisiae sgs1 mgt1 strain, at 50.0 µM, stronger effect = higher value.
`O=[N+]([O-])c1cc[n+]([O-])cc1`: the growth inhibition was 26.7% (inactive) and 86.5% (active).

With `CC1(C)CC(=O)C(/C=N/c2nc(-c3ccccc3)cs2)=C(O)C1`, the growth inhibition is 94.2% (active).

As for `Nc1nc(N)c2nc(CNc3ccc(C(=O)NC(CCC(=O)O)C(=O)O)cc3F)cnc2n1` (stereo unspecified), the growth inhibition is 39.5% (inactive).

Take `COC(=O)CC1(O)C(/C=C/c2ccccc2)C(C(=O)OC)C(=O)C(C(=O)OC)C1C(=O)OC` (stereo unspecified): the growth inhibition was 48% (inactive).

Regarding `CC(C)(C)c1ccc(NS(=O)(=O)c2ccc(N)cc2)cc1`, the growth inhibition was 96.3% (active).

As to `CCN(CC)CCNc1ccc([N+](=O)[O-])c2nc3ccccc3c(N)c12`, the growth inhibition is 82.1% (active).

In the case of `CCCCN(CCCC)C(=O)/C=C/c1ccccc1`, the growth inhibition was 92.2% (active).

As to `O=c1[nH]c(-c2ccccc2)nc2c1sc1nc3ccccc3n12`, the growth inhibition is -30.5% (inactive).

Regarding `O=[N+]([O-])c1ccc2c(c1)/C(=N/N=C1c3ccccc3Cc3ccccc31)c1cc([N+](=O)[O-])cc([N+](=O)[O-])c1-2`, the growth inhibition is 89.2% (active).

For the compound `CC(C)C(C)/C=C\C(C)C1CCC2C3=CC=C4CC(O)CCC4(C)C3CCC21C` (stereo unspecified), the growth inhibition is 66.7% (inactive).

As for `O=C1Nc2ccc(Br)cc2C1=Nc1ccc2c(c1)OCO2`, the growth inhibition is 9.4% (inactive).

As for `CCCCOCn1c(=O)[nH]c(=O)c2cc(Br)ccc21`, the growth inhibition was 90.2% (active).

Regarding `Cc1ccc(S/C(=C\C(=O)O)c2ccccc2)cc1`, the growth inhibition was 64.8% (inactive).

Take `O=[N+]([O-])/C=C/c1cc(Cl)c(/C=C/[N+](=O)[O-])cc1Cl`: the growth inhibition was 74.8% (active).

As for `Cc1cc(S(=O)(=O)Nc2nnc3cnc4ccccc4n23)c(S)cc1Cl`, the growth inhibition is -11.9% (inactive).

Regarding `O=C(/C=C/c1cc(Cl)cc(Cl)c1O)c1cccc(O)c1`, the growth inhibition is 94% (active).

For `NC1CCCCC1N.Nc1c(N=Nc2ccc(-c3ccc(N=Nc4cc(S(=O)(=O)[O-])c5ccccc5c4N)cc3)cc2)cc(S(=O)(=O)[O-])c2ccccc12.[OH3+].[OH3+].[Pt+4]`, the growth inhibition is 84.9% (active).

Take `COC(=O)CCC(NC(=S)N/N=C(\C)c1ccccn1)C(=O)OC` (stereo unspecified): the growth inhibition is 82.8% (active).

With `NC(=O)C(=O)NNc1ccccc1`, the growth inhibition was 90.5% (active).

As to `COc1cc(C2SCC(=O)N2c2ccc(-c3ccc(-n4c(-c5ccccc5)nc5ccccc5c4=O)cc3)cc2)ccc1O` (stereo unspecified), the growth inhibition was 65% (inactive).

For `COc1ccc(/C=C/c2sc3ccccc3[n+]2CCCCI)cc1OC`, the growth inhibition is 95.2% (active).

`Cc1c(C(C)C)cc(OCCO)cc1C(C)C`: the growth inhibition was 0.35% (inactive).

Consider `Cc1cc(NCCCCCCCCNc2cc(C)nc3cc(N)ccc23)c2ccc(N)cc2n1`, for which the growth inhibition was 92.1% (active).

Turning to `C=C(Cl)COC(=O)Nc1cccc(Cl)c1`, the growth inhibition was 45% (inactive).

As to `CC(=O)OC1CC2C(C)(C)C(=O)C=C[C@]2(C)C2CCC3(C)C(=CCC3[C@H](CO)C[C@H](O)C(=O)C(C)(C)O)[C@]12C` (stereo partly specified), the growth inhibition is 88.8% (active).

Consider `COc1ccc(/C=C/C(=O)c2ccccc2)cc1OC`, for which the growth inhibition was 51.9% (inactive) and 80.3% (active).

With `COc1c(O)c(C=O)c(Br)c(C=O)c1O`, the growth inhibition is 99% (active).

Turning to `O=[N+]([O-])c1cc(Cl)cnc1Br`, the growth inhibition was 8.35% (inactive).

Consider `Cc1ccc2c(c1)C1(SC(C)C(=O)N1c1ccc(Cl)cc1)C(=O)N2` (stereo unspecified), for which the growth inhibition is 99.4% (active).

As to `COc1cc(CSc2ccc(O)cc2)cc(O)c1O`, the growth inhibition is 74.7% (active).

Consider `Cc1ccc2c3ccc4c(c3n(C)c2c1)C(=O)C=CC4=O`, for which the growth inhibition was 67.2% (inactive).

As for `O=C(Nc1ccc(Cl)cc1)Nc1nnc2nc(C(C(=O)c3cccc([N+](=O)[O-])c3Cl)c3nc4nnc(NC(=O)Nc5ccc(Cl)cc5)n4[nH]c3=O)c(=O)[nH]n12`, the growth inhibition was 99% (active).

Turning to `O=C(O)C1CC(c2ccccc2)=NN1c1ccccc1` (stereo unspecified), the growth inhibition is 58.6% (inactive).

As to `CCCCc1ccc(-n2c(C)c(COC(=O)NC)c(COC(=O)NC)c2C)cc1`, the growth inhibition is 88.5% (active).

In the case of `CCC(=O)c1cc(C(=O)C(=S)SC)cc(C(=O)C(=S)SC)c1`, the growth inhibition is 85.3% (active).

Take `CCn1c(O)c(C=Nc2ccccc2)s/c1=N/Nc1nc(-c2ccccc2)cs1`: the growth inhibition was 43.5% (inactive).

Regarding `Cc1ccccc1N=C(NO)c1ccccc1`, the growth inhibition was 80% (active).

Take `Cc1nc2ccccc2nc1NNc1ccccc1`: the growth inhibition was 36% (inactive).
